Among the data in PubChem BioAssay (NCI) are growth inhibition values, retold here.

Test [1] is described as follows: NCI Yeast Anticancer Drug Screen. Data for the rad50 strain (AID 155).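 Further: 0% = growth of vehicle-only cultures of the same strain.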 Particulars: S. cerevisiae rad50 strain growth inhibition; at 50.0 µM; stronger effect = higher value. In short, it runs like this:
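Yeast carrying a defined DNA repair defect were exposed to test compounds, and growth was compared with vehicle-treated controls to give percent inhibition.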

Test [2] is described as follows: NCI Yeast Anticancer Drug Screen. Data for the mec2-1 strain (AID 157). The following applies: S. cerevisiae mec2-1 strain, at 50.0 µM, stronger effect = higher value. In short, it runs like this:
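Mutant yeast (mec2-1) grown with compound; growth inhibition relative to vehicle control reported.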

The nature of test [3]: NCI Yeast Anticancer Drug Screen. Data for the sgs1 mgt1 strain (AID 161).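 Further: 0% = growth of cultures given vehicle only.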 The following applies: S. cerevisiae sgs1 mgt1 strain, at 50.0 µM, stronger effect = higher value. In short, it runs like this: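 Yeast cells carrying a defined DNA-repair defect were exposed to test compounds. Growth inhibition was measured relative to vehicle-treated controls.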
Test [4] is described as follows: NCI Yeast Anticancer Drug Screen. Data for the cln2 rad14 strain (AID 165).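 Further: 0% = growth equal to vehicle treated cultures.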 The following applies: S. cerevisiae cln2 rad14 strain, at 50.0 µM, stronger effect = higher value. The gist of the method: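 Readout is yeast growth inhibition versus vehicle-treated controls, using a strain with cln2 and rad14 alterations exposed to compound.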
The nature of test [5]: NCI Yeast Anticancer Drug Screen. Data for the bub3 strain (AID 167). The following applies: S. cerevisiae bub3 mutant strain, at 50.0 µM, stronger effect = higher value. The gist of the method: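 Compounds were applied to a genetically altered yeast strain carrying a cell-cycle control defect. Growth inhibition was scored against vehicle-treated controls.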
Test [6] is described as follows: NCI Yeast Anticancer Drug Screen. Data for the mlh1 rad18 strain (AID 175). Particulars: S. cerevisiae mlh1 rad18 strain growth inhibition; at 50.0 µM; stronger effect = higher value. In short, it runs like this:
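Genetically defined yeast (DNA repair-deficient) exposed to compounds; growth inhibition determined relative to vehicle.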

“And” between values parts separate entries of the source, which are not always exact repeats. Equal values may be shown once. This is part of a sample that, as a whole, favours compounds with a hit. Of some 79,000 tested, about 15% had one in any assay. Values without a mark were called inactive. The source made the active and inactive calls. No stated cut-off is given here; in the data, active means growth inhibition above about 70%; inactive means the rest.

For `CCNC(=O)C(C)Br` (stereo not given), the growth inhibition in test [1] is 19.4%; in test [2], 13.1%; in test [3], 23.5%; in test [4] it was -3.55%; in test [5], 6.5%; in test [6], 23.9%.

Regarding `Nc1n[nH][nH]c1=O`, the growth inhibition in test [1] is -29.5%; in test [2], -26.1%; in test [3], -13.9%; in test [4], -20.4%; in test [5], -0.7%; in test [6] it was -12.1%.

For `CC(=O)C(C(C)=O)C(=O)c1ccc([N+](=O)[O-])cc1.[Cr]`, the growth inhibition in test [1] is -23.5%; in test [2] it was 9.5%; in test [3], 6.3%; in test [4], -55.5%; in test [5], 28.5%; in test [6] it was 23.2%.

Turning to `CCOC(=O)CC(=O)C(F)(F)F.CCOC(=O)CC(=O)C(F)(F)F.[Ni]`, the growth inhibition is -21% in test [1]; 14.4% in test [2]; -12.2% in test [3]; 24.4% in test [4]; 12.6% in test [5]; -0.95% in test [6].

On to `O=C(O)c1cc(Cc2ccc(O)c(C(=O)O)c2)ccc1O`, for which the growth inhibition is -24.2% and -8.25% in test [1]; 3.15% and -18.5% in test [2]; -18.3% and 8.2% in test [3]; -0.5% and -39.9% in test [4]; -13.4% and 33.9% in test [5]; -23.9% and -10.8% in test [6].

On to `O=Cc1ccccc1O`, for which the growth inhibition is 28.8% in test [1]; -2.25% in test [2]; 12.4% in test [3]; -10.4% in test [4]; -6.05% in test [5]; 5.6% in test [6].

Consider `Cc1nccn1-c1ccc(Cl)cc1N=Cc1ccc(N(CCCl)CCCl)cc1Cl`, for which the growth inhibition in test [1] is 38.4%; in test [2], 47.5%; in test [3], 68.5%; in test [4], 33.8%; in test [5], 43%; in test [6], 71.5% (active).

As to `C1=[N+]2CCCC2Cc2ccc3ccccc3c21` (stereo not given), the growth inhibition in test [1] is -17.8%; in test [2], -6.1%; in test [3], -4.15%; in test [4] it was -16.4%; in test [5], -4.6%; in test [6] it was -8.85%.

With `CCC[CH2][Sn]([Br])([CH2]CCC)[CH2]CCC`, the growth inhibition in test [1] is 91.2% (active); in test [2], 97.8% (active); in test [3], 95.8% (active); in test [4], 96% (active); in test [5] it was 89.4% (active); in test [6], 97.3% (active).

For the molecule `CC12CC3OC(=O)C1COC14OC5(C2C1=O)C(O)(CCC1C4CC(O)C2(O)CC=CC(=O)C12C)C(=O)OC35C` (stereo not given), the growth inhibition was 5.85% in test [1]; 7.95% in test [2]; 8.3% in test [3]; 11.2% in test [4]; -1.3% in test [5]; -40.8% in test [6].

Turning to `CC(F)C(N)C(=O)O` (stereo not given), the growth inhibition in test [1] is -7.9%; in test [2], -3.65%; in test [3] it was -7.75%; in test [4], -1.7%; in test [5], -0.1%; in test [6], -11.9%.

As for `CC1=CC2OC3CC(OC(=O)/C=C/C=C/C(OCCC4=CC(=O)OC4)C(C)O)C(C)(C2(CO)CC1)C31CO1` (stereo not given), the growth inhibition in test [1] is 31.8%; in test [2] it was -0.7%; in test [3], 11.6%; in test [4], 25.2%; in test [5], 8.5%; in test [6], -2.2%.

As for `C(/COc1cccnc1)=N\NC1=NCCN1`, the growth inhibition in test [1] is -12.2%; in test [2], -29.6%; in test [3], -44.8%; in test [4] it was 3.7%; in test [5], -21.9%; in test [6], -35.9%.

Take `O=[As](O)(O)c1ccccc1`: the growth inhibition is 18.2% in test [1]; -7.1% in test [2]; 4.75% in test [3]; 4.65% in test [4]; -38.1% in test [5]; -15.7% in test [6].

In the case of `O=C(NCP(=O)(O)O)c1cccnc1`, the growth inhibition is -10.7% and -6.8% in test [1]; -29.5% and -10.8% in test [2]; -4.9% and 6.8% in test [3]; -37.6% and -25.1% in test [4]; -32.8% and -6.75% in test [5]; 2.85% and -10.2% in test [6].

In the case of `C[n+]1cccc(C2CCC[N+]2(C)C)c1` (stereo not given), the growth inhibition is 4.4% in test [1]; 7.85% in test [2]; 8.15% in test [3]; -10.9% in test [4]; -9% in test [5]; -4.6% in test [6].

On to `C/C=C(\C)C(=O)N[C@@H](c1ccccc1)[C@@H](O)C(=O)OC1C[C@@]2(O)[C@@H](OC(=O)c3ccccc3)[C@@H]3[C@]4(OC(C)=O)CO[C@@H]4C[C@H](O)[C@@]3(C)C(=O)[C@H](OC(C)=O)C(=C1C)C2(C)C` (stereo not given in full), for which the growth inhibition was 34.1% in test [1]; 13.6% in test [2]; 13.8% in test [3]; 16.9% in test [4]; 21.4% in test [5]; 29.9% in test [6].

`C#C[C@]1(O)CC[C@H]2[C@@H]3CCC4=C/C(=N/OC(=O)c5cccc6c(=O)c7ccccc7[nH]c56)CCC4[C@H]3CC[C@@]21CC` (stereo not given in full): the growth inhibition in test [1] is -15.8%; in test [2], -35%; in test [3] it was -30.4%; in test [4], 23.2%; in test [5], -29.1%; in test [6] it was -45.6%.

For the molecule `C[N+](C)(C)CC1CCC(C[N+](C)(C)C)C1=NO` (stereo not given), the growth inhibition in test [1] is -16.3%; in test [2] it was 11.1%; in test [3], 4.2%; in test [4] it was 13.2%; in test [5], 9.75%; in test [6], -15.5%.

`COc1cc(C2c3cc4c(cc3OC(NCCO)C2C)OCO4)cc(OC)c1O` (stereo not given): the growth inhibition in test [1] was 6.1%; in test [2] it was -11.5%; in test [3] it was -14.3%; in test [4] it was 9.25%; in test [5] it was -18.1%; in test [6], -0.65%.
